Where “and” joins values, the source holds several entries; their conditions need not be identical. Equal entries are not always repeated. The panel holds about 83,000 compounds, 20% with a hit somewhere; the sample as a whole holds those more often.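 Compound tested at a single concentration for 48 hours in 96-well plates; a percent growth value below 10 was scored as active.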 A number with no mark means an inactive call. Calls of active or inactive are those of the source.

Here are results for four compounds from PubChem BioAssay (NCI).

Among the test systems are SR leukemia; OVCAR-8 ovarian; OVCAR-4 ovarian; OVCAR-3 ovarian; HS 578T breast; NCI/ADR-RES ovarian; T-47D breast; BT-549 breast; MDA-MB-435 melanoma; SW-620 colon; MCF7 breast; HCT-116 colon; HCC-2998 colon; KM12 colon.
Common to all, as to test: NCI-60 one-dose screen, 48 h (100 = growth as untreated, 0 = no growth, -100 = all killed)
The subject of a further experiment is RPMI-8226 leukemia. The following applies: 10 µM unless noted.
The subject of another experiment is OVCAR-5 ovarian. Particulars: 10 µM unless noted.
A further experiment relates to SK-OV-3 ovarian. The following applies: 10 µM unless noted.
The next experiment concerns IGROV1 ovarian. Particulars: 10 µM unless noted.

On to `NC(=S)N/N=C(\c1ccc(Br)cc1)C1CC1`, for which the growth in the experiment on SR leukemia (10 µM unless noted) is 87.6%; in the experiment with RPMI-8226 leukemia, 71.3% and 60.9%; with OVCAR-8 ovarian (10 µM unless noted), 83%; in the experiment on OVCAR-5 ovarian, 110% and 97.1%; with OVCAR-4 ovarian (10 µM unless noted), 74.4%; in the experiment with SK-OV-3 ovarian it was 105% and 97%. Moreover, the growth in the experiment on IGROV1 ovarian is 18.1% and 42.3%; in the experiment with OVCAR-3 ovarian (10 µM unless noted), 38.3% and 37.1%; in the experiment on HS 578T breast (10 µM unless noted), 96.1% and 98%; in the experiment on NCI/ADR-RES ovarian (10 µM unless noted), 74.2% and 57.5%; with T-47D breast (10 µM unless noted), 70.1% and 36.2%; with BT-549 breast (10 µM unless noted), 99.6% and 106%. The growth was 92% and 91.9% in the experiment with MDA-MB-435 melanoma (10 µM unless noted); 79.7% and 71.1% with SW-620 colon (10 µM unless noted); 24.4% and 20.6% with MCF7 breast (10 µM unless noted); 7.26% (active) and 2.42% (active) in the experiment with HCT-116 colon (10 µM unless noted); 97.2% and 93.9% in the experiment with HCC-2998 colon (10 µM unless noted); 101% and 108% in the experiment on KM12 colon (10 µM unless noted).

Take `O=C(O)C1(C(=O)O)CCC1.[NH2-].[NH2-].[Pt+2]`: the growth is 122% and 50.7% in the experiment with SR leukemia (10 µM unless noted); 104% with RPMI-8226 leukemia; 102% with OVCAR-8 ovarian (10 µM unless noted); 97.6% and 83.7% in the experiment with OVCAR-5 ovarian; 109% and 92.2% with OVCAR-4 ovarian (10 µM unless noted); 104% and 107% in the experiment with SK-OV-3 ovarian. Also, the growth in the experiment with IGROV1 ovarian was 95.6%; with OVCAR-3 ovarian (10 µM unless noted) it was 117% and 105%; in the experiment with HS 578T breast (10 µM unless noted), 105% and 112%; in the experiment on NCI/ADR-RES ovarian (10 µM unless noted) it was 103% and 99.7%; in the experiment with T-47D breast (10 µM unless noted), 96.6% and 102%; with BT-549 breast (10 µM unless noted), 103% and 106%. The growth in the experiment with MDA-MB-435 melanoma (10 µM unless noted) was 108% and 99.5%; with SW-620 colon (10 µM unless noted), 111% and 103%; with MCF7 breast (10 µM unless noted), 98.5% and 90.9%; in the experiment with HCT-116 colon (10 µM unless noted), 107% and 108%; in the experiment on HCC-2998 colon (10 µM unless noted), 97.2% and 118%; with KM12 colon (10 µM unless noted) it was 112% and 100%.

Take `O=C(CCc1ccc(O)cc1)N/N=C/c1cc(Br)ccc1O`: the growth in the experiment with SR leukemia (10 µM unless noted) is 26.6%; in the experiment on RPMI-8226 leukemia, 45.2%; in the experiment with OVCAR-8 ovarian (10 µM unless noted), 56.2%; in the experiment on OVCAR-5 ovarian, 53.3%; in the experiment on OVCAR-4 ovarian (10 µM unless noted), 34.7%; in the experiment on SK-OV-3 ovarian, 61.2%. Moreover, the growth in the experiment on IGROV1 ovarian was 62.5%; in the experiment with OVCAR-3 ovarian (10 µM unless noted), 44.4%; in the experiment with HS 578T breast (10 µM unless noted), 90.3%; with NCI/ADR-RES ovarian (10 µM unless noted) it was 16.7%; in the experiment on T-47D breast (10 µM unless noted), 33.3%; with BT-549 breast (10 µM unless noted), 52.4%. For the same compound, the growth with MDA-MB-435 melanoma (10 µM unless noted) was 55.8%; with SW-620 colon (10 µM unless noted), 59.5%; with MCF7 breast (10 µM unless noted) it was 38.9%; with HCT-116 colon (10 µM unless noted), 46.7%; with HCC-2998 colon (10 µM unless noted) it was 50.1%; in the experiment with KM12 colon (10 µM unless noted), 28.1%.

Turning to `Cc1[nH]c(-c2nc3ccccc3[nH]2)c(C)c1C(=O)NC(C)C1CCCCC1` (centres undefined), the growth was 69% with SR leukemia (10 µM); -44.3% (active) with SR leukemia (100 µM); -65.3% [100 µM] (active) in the experiment with RPMI-8226 leukemia; 96.9% with OVCAR-8 ovarian (10 µM); -61.5% (active) in the experiment on OVCAR-8 ovarian (100 µM); 92.1% in the experiment on OVCAR-4 ovarian (10 µM). For the same compound, the growth in the experiment with OVCAR-4 ovarian (100 µM) is -84.1% (active); in the experiment with SK-OV-3 ovarian, -77.6% [100 µM] (active); with OVCAR-3 ovarian (10 µM), 90%; in the experiment on OVCAR-3 ovarian (100 µM), -86.9% (active); with HS 578T breast (10 µM), 82.8%; in the experiment on HS 578T breast (100 µM), -39% (active). Further, the growth in the experiment with NCI/ADR-RES ovarian (10 µM) is 85.5%; with NCI/ADR-RES ovarian (100 µM) it was -79.7% (active); in the experiment on T-47D breast (10 µM) it was 89%; with T-47D breast (100 µM) it was -58.1% (active); in the experiment with BT-549 breast (10 µM) it was 95.5%; in the experiment with BT-549 breast (100 µM) it was -81.6% (active). In addition, the growth in the experiment on MDA-MB-435 melanoma (10 µM) is 37.5%; in the experiment with MDA-MB-435 melanoma (100 µM), -94.8% (active); in the experiment on SW-620 colon (10 µM) it was 92.9%; in the experiment on SW-620 colon (100 µM) it was -68.8% (active); in the experiment on MCF7 breast (10 µM), 71.1%; with MCF7 breast (100 µM) it was -73.7% (active). In addition, the growth with HCT-116 colon (10 µM) is 85.5%; with HCT-116 colon (100 µM), -76.8% (active); in the experiment with HCC-2998 colon (10 µM), 97.9%; in the experiment on HCC-2998 colon (100 µM) it was -82.6% (active); with KM12 colon (10 µM), 84.4%; in the experiment with KM12 colon (100 µM), -91.8% (active).
